Assay results published in the supplement of paper PMC12350171.
Structures can show the parent of a compound that is named as a salt.

Experiments:
Details in all cases: 20 µM
[1] = system: Salmonella enterica typhimurium; test: growth AUC normalised to DMSO control (fraction of control); higher = less growth inhibition, active = hit call of the paper
Method in brief: (§1)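 Pathogens were passaged twice under anaerobic conditions, then inoculated into pre-reduced mGAM plates at a starting OD578 of 0.01, with compound at 20 μM and 1% DMSO, and sealed with breathable membranes. For Haemophilus parainfluenzae, the medium was supplemented with hemin and NAD. OD578 was read every hour for 24 h in three biological replicates. Growth-curve AUC was calculated by the trapezoidal rule up to the exponential-to-stationary transition and normalised to DMSO controls on the same plate.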

Shigella flexneri = test: as above
Method in brief: as §1

Vibrio cholerae = test: as above
Method in brief: as §1

[2] = system: Yersinia pseudotuberculosis; test: as above
Method in brief: as §1

P. vulgatus RND KO = test: growth AUC normalised to DMSO control (median) (fraction of control); higher = less growth inhibition, active = hit call of the paper
Method in brief: (§2)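 Anaerobic growth was tracked hourly at OD578 for 24 h in 96-well plates of mGAM seeded at OD578 0.01 with each approved-drug library compound at 20 μM and 1% DMSO. Strains had first been passaged twice overnight without oxygen. Three biological replicates were run. The reported median is the area under the curve, calculated by the trapezoidal rule on curves truncated at entry into stationary phase and normalised to vehicle wells on the same plate.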

P. vulgatus WT = test: as above
Method in brief: as §2

[3] = system: S. enterica typhimurium WT; test: as above
Method in brief: as §2

[4] = system: S. enterica typhimurium tolC KO; test: as above
Method in brief: as §2

Measured: growth AUC normalised to DMSO control
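Throughout, for growth AUC normalised to DMSO control (median): active when median AUC fell below 0.1.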

Cc1ccccc1N1C(=O)c2cc(S(N)(=O)=O)c(Cl)cc2NC1C (configuration not stated) [Metolazone]
inactive: [1] 0.994 | Shigella flexneri 0.984 | Vibrio cholerae 0.996 | [2] 0.991 | P. vulgatus RND KO 0.99 | P. vulgatus WT 1 | [3] 1.02 | [4] 0.997

CCCCC1C(=O)N(c2ccccc2)N(c2ccccc2)C1=O [Phenylbutazone]
inactive: [1] 1.01 | Shigella flexneri 0.991 | Vibrio cholerae 0.973 | [2] 1.01 | P. vulgatus RND KO 1.03 | P. vulgatus WT 1.07 | [3] 1 | [4] 0.964

CCn1cc(C(=O)O)c(=O)c2cnc(N3CCCC3)nc21 [Piromidic acid]
active: Vibrio cholerae 0.0557 | [4] 0.0548
inactive: [1] 0.996 | Shigella flexneri 1.04 | [2] 0.983 | P. vulgatus RND KO 1.06 | P. vulgatus WT 1.03 | [3] 1.02

COc1ccc2[nH]c([S+]([O-])Cc3ncc(C)c(OC)c3C)nc2c1 (configuration not stated) [Omeprazole]
inactive: [1] 0.958 | Shigella flexneri 0.998 | Vibrio cholerae 1.05 | [2] 1 | P. vulgatus RND KO 1.02 | P. vulgatus WT 1.03 | [3] 1 | [4] 0.952

COc1cc2nc(N(C)CCCNC(=O)C3CCCO3)nc(N)c2cc1OC (configuration not stated) [Alfuzosin hydrochloride]
inactive: [1] 1.01 | Shigella flexneri 1.03 | Vibrio cholerae 1.06 | [2] 0.978 | P. vulgatus RND KO 1.02 | P. vulgatus WT 1.08 | [3] 1.01 | [4] 1.01

CN[C@H](CC(C)C)C(=O)N[C@H]1C(=O)N[C@@H](CC(N)=O)C(=O)N[C@H]2C(=O)N[C@H]3C(=O)N[C@H](C(=O)N[C@H](C(=O)O)c4cc(O)cc(O)c4-c4cc3ccc4O)[C@H](O)c3ccc(c(Cl)c3)Oc3cc2cc(c3O[C@@H]2O[C@H](CO)[C@@H](O)[C@H](O)[C@H]2O[C@H]2C[C@](C)(N)[C@H](O)[C@H](C)O2)Oc2ccc(cc2Cl)[C@H]1O [Vancomycin hydrochloride]
active: P. vulgatus RND KO 0.014 | P. vulgatus WT 0.0118
inactive: [1] 0.986 | Shigella flexneri 0.984 | Vibrio cholerae 1.01 | [2] 0.981 | [3] 0.996 | [4] 0.996

O=C1c2c(O)cccc2Cc2cccc(O)c21 [Anthralin]
inactive: [1] 1.02 | Shigella flexneri 0.987 | Vibrio cholerae 1.03 | [2] 1.02 | P. vulgatus RND KO 0.861 | P. vulgatus WT 0.834 | [3] 0.989 | [4] 0.985

Cc1c(O)c(=O)n(-c2ccccc2)n1C [Antipyrine, 4-hydroxy]
inactive: [1] 1.01 | Shigella flexneri 1.07 | Vibrio cholerae 1.01 | [2] 1.03 | P. vulgatus RND KO 1.01 | P. vulgatus WT 1.06 | [3] 1.01 | [4] 1

C[C@]12CC[C@H]3C(=CCc4cc(O)ccc43)[C@@H]1CCC2=O [Equilin]
inactive: [1] 1.01 | Shigella flexneri 0.993 | Vibrio cholerae 0.99 | [2] 1.01 | P. vulgatus RND KO 0.993 | P. vulgatus WT 0.991 | [3] 1 | [4] 0.95

c1ccc(CNc2ncnc3nc[nH]c23)cc1 [Aminopurine, 6-benzyl]
inactive: [1] 1 | Shigella flexneri 1 | Vibrio cholerae 0.953 | [2] 1.01 | P. vulgatus RND KO 1 | P. vulgatus WT 0.985 | [3] 1 | [4] 0.995

CO[C@@]1(NC(=O)Cc2cccs2)C(=O)N2C(C(=O)O)=C(COC(N)=O)CS[C@@H]21 [Cefoxitin sodium salt]
active: [1] 0.00626 | Shigella flexneri 0.0351 | Vibrio cholerae 0.307 | [2] 0.0451 | P. vulgatus RND KO 0.018 | P. vulgatus WT 0.0178 | [3] 0.00954 | [4] 0.0113

NS(=O)(=O)c1cc2c(cc1Cl)N=CNS2(=O)=O [Chlorothiazide]
inactive: [1] 1.01 | Shigella flexneri 0.998 | Vibrio cholerae 1.02 | [2] 1.01 | P. vulgatus RND KO 1.03 | P. vulgatus WT 1.07 | [3] 1.01 | [4] 1.01

CN[C@H]1CC[C@@H](c2ccc(Cl)c(Cl)c2)c2ccccc21 [Sertraline]
inactive: [1] 0.992 | Shigella flexneri 0.978 | Vibrio cholerae 0.928 | [2] 1.01 | P. vulgatus RND KO 0.998 | P. vulgatus WT 1.02 | [3] 0.999 | [4] 0.945

CN(C)C(=N)NC(=N)N [Metformin hydrochloride]
inactive: [1] 1 | Shigella flexneri 1.01 | Vibrio cholerae 1.02 | [2] 0.983 | P. vulgatus RND KO 1.01 | P. vulgatus WT 0.996 | [3] 1 | [4] 1

CC(C(=O)O)c1cccc(Oc2ccccc2)c1 (configuration not stated) [Fenoprofen calcium salt dihydrate]
inactive: [1] 0.995 | Shigella flexneri 0.924 | Vibrio cholerae 0.945 | [2] 0.987 | P. vulgatus RND KO 0.99 | P. vulgatus WT 0.983 | [3] 1 | [4] 0.995

O=C(COc1ccc(Cl)cc1)N1CCN(Cc2ccc3c(c2)OCO3)CC1 [Fipexide hydrochloride]
inactive: [1] 0.987 | Shigella flexneri 0.971 | Vibrio cholerae 0.875 | [2] 0.992 | P. vulgatus RND KO 1 | P. vulgatus WT 0.966 | [3] 0.995 | [4] 0.942

O=C(c1ccc(F)cc1)C1CCN(CCn2c(=O)[nH]c3ccccc3c2=O)CC1 [Ketanserin tartrate hydrate]
inactive: [1] 1.01 | Shigella flexneri 1.03 | Vibrio cholerae 0.894 | [2] 1 | P. vulgatus RND KO 1.03 | P. vulgatus WT 1.05 | [3] 1.02 | [4] 0.997

CNNCc1ccc(C(=O)NC(C)C)cc1 [Procarbazine hydrochloride]
inactive: [1] 1 | Shigella flexneri 1.02 | Vibrio cholerae 1 | [2] 0.992 | P. vulgatus RND KO 1.06 | P. vulgatus WT 1.05 | [3] 1.01 | [4] 1

CC1(C)O[C@@H]2C[C@H]3[C@@H]4CCC5=CC(=O)CC[C@]5(C)[C@@]4(F)[C@@H](O)C[C@]3(C)[C@]2(C(=O)CCl)O1 [Halcinonide]
inactive: [1] 1 | Shigella flexneri 1.03 | Vibrio cholerae 0.99 | [2] 1 | P. vulgatus RND KO 0.993 | P. vulgatus WT 1 | [3] 1.02 | [4] 0.967

NS(=O)(=O)c1cc(C(=O)O)cc(N2CCCC2)c1Oc1ccccc1 [Piretanide]
inactive: [1] 1.03 | Shigella flexneri 1.07 | Vibrio cholerae 1.08 | [2] 1.01 | P. vulgatus RND KO 1.06 | P. vulgatus WT 1.07 | [3] 1 | [4] 0.997

c1coc(CNc2ncnc3[nH]cnc23)c1 [Kinetin]
inactive: [1] 1.01 | Shigella flexneri 1.02 | Vibrio cholerae 1.01 | [2] 0.992 | P. vulgatus RND KO 1.01 | P. vulgatus WT 1.05 | [3] 1 | [4] 1.01

CCCCCCCCNC(C)C(O)c1ccc(SC(C)C)cc1 (configuration not stated) [Suloctidil]
inactive: [1] 1.02 | Shigella flexneri 0.995 | Vibrio cholerae 1 | [2] 0.937 | P. vulgatus RND KO 0.992 | P. vulgatus WT 1.02 | [3] 1.02 | [4] 0.997

CC(C)C(=O)c1c(C(C)C)nn2ccccc12 [Ibudilast]
inactive: [1] 1.01 | Shigella flexneri 1.01 | Vibrio cholerae 1.05 | [2] 0.994 | P. vulgatus RND KO 0.949 | P. vulgatus WT 0.956 | [3] 1 | [4] 0.33

Cc1cc(CC(=O)O)n(C)c1C(=O)c1ccc(Cl)cc1 [Zomepirac sodium salt]
inactive: [1] 0.997 | Shigella flexneri 1 | Vibrio cholerae 0.995 | [2] 1 | P. vulgatus RND KO 0.992 | P. vulgatus WT 1.01 | [3] 0.991 | [4] 1.02

CC12CC3CC(C)(C1)CC(N)(C3)C2 [Memantine hydrochloride]
inactive: [1] 0.997 | Shigella flexneri 0.99 | Vibrio cholerae 1.01 | [2] 0.985 | P. vulgatus RND KO 1.01 | P. vulgatus WT 1.02 | [3] 1.01 | [4] 1

Nc1ccc(C(=O)O)c(O)c1 [Aminosalicylic acid]
inactive: [1] 1.03 | Shigella flexneri 1.01 | Vibrio cholerae 0.988 | [2] 0.962 | P. vulgatus RND KO 1.02 | P. vulgatus WT 1 | [3] 1.01 | [4] 1.01

NS(=O)(=O)c1cc2c(cc1Cl)NC(C(Cl)Cl)NS2(=O)=O (configuration not stated) [Trichlormethiazide]
inactive: [1] 0.974 | Shigella flexneri 1.04 | Vibrio cholerae 0.957 | [2] 0.986 | P. vulgatus RND KO 0.974 | P. vulgatus WT 0.982 | [3] 1.01 | [4] 0.999

CCn1cc(C(=O)O)c(=O)c2ccc(C)nc21 [Nalidixic acid sodium salt]
inactive: P. vulgatus RND KO 0.985 | P. vulgatus WT 0.969 | [3] 0.105
active: [1] 0.594 | Shigella flexneri 0.111 | Vibrio cholerae 0.035 | [2] 0.052 | [4] 0.0195

Cc1cc(-c2ccccc2)nnc1NCCN1CCOCC1 [Minaprine dihydrochloride]
inactive: [1] 0.997 | Shigella flexneri 1.01 | Vibrio cholerae 1.02 | [2] 1 | P. vulgatus RND KO 1 | P. vulgatus WT 0.998 | [3] 1 | [4] 0.998
